In all, about 1,300 compounds went through this assay and about 980 (75%) were called active. Roughly 4% stayed inconclusive and do not appear here. Some of the results follow.

In this test the target is Sulfhydryl oxidase 1 (Homo sapiens) (UniProt O00391). As to the kind of experiment: inhibition of human sulfhydryl oxidase QSOX1 – biochemical, HyperBlu H2O2 luminescence, HTS, primary screen (AID 1347420). Note: values above 100% were filed as inconclusive. As to conditions: recombinant QSOX1, HyperBlu H2O2 luminescence; at 12.5 µM; stronger effect = higher value; active = any value above zero.
Chain of Sulfhydryl oxidase 1 (Homo sapiens) (O00391 whole entry, looked up): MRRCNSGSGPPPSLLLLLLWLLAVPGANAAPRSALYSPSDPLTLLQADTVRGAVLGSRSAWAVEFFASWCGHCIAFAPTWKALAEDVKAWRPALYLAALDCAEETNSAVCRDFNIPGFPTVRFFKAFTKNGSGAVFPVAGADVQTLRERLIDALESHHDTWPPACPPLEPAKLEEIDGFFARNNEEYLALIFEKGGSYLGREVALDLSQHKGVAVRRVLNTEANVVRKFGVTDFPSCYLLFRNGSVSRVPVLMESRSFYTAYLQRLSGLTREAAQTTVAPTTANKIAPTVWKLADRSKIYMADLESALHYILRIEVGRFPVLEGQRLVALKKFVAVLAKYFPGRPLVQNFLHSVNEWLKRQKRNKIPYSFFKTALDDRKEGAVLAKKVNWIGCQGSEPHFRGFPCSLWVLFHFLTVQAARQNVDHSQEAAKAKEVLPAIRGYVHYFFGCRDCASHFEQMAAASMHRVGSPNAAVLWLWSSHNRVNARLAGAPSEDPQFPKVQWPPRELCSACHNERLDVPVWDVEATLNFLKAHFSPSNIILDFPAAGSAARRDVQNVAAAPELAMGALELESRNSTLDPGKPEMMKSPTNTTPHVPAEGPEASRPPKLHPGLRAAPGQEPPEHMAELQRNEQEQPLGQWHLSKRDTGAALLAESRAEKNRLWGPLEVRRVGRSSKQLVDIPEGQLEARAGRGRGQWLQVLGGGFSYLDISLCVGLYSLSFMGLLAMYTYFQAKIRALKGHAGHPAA
The term inhibition denotes the drop in the measured response relative to a control, in per cent. With `C#CCn1c(=O)c2c(ncn2C)n(C)c1=O`, the inhibition was 4% (active).

Consider `C#C[C@]1(O)CC[C@H]2[C@@H]3CCC4=Cc5oncc5CC4(C)[C@H]3CCC21C` (stereo not given in full), for which the inhibition was 22.1% (active).

For `Cc1cccc(C)c1OCC(C)N` (stereo not given), the inhibition is -6% (inactive).

With `O=C(O)C1CCCNC1` (stereo not given), the inhibition is 13.4% (active).

For `O=Nc1ccc2oc(=O)ccc2c1`, the inhibition is 85% (active).

In the case of `CC(C)(Oc1ccc(C2CC2(Cl)Cl)cc1)C(=O)O` (stereo not given), the inhibition is -2.9% (inactive).

Consider `CN(C)CCCN1c2ccccc2Sc2ccc(C(F)(F)F)cc21`, for which the inhibition is 83.7% (active).

Take `OCC1O[C@H](O)C(Cl)C(O)C1O` (stereo not given in full): the inhibition was 23.9% (active).

With `NCC(O)C1CCCCCCC1` (stereo not given), the inhibition was 18.4% (active).

Turning to `OC(CCN1CCCCC1)(c1ccccc1)C1CCCCC1` (stereo not given), the inhibition is -1.3% (inactive).

`COc1ccc(NC(=O)/C=C/c2ccc(Cl)cc2)cc1`: the inhibition was 18% (active).

As to `CCn1cc(C(=O)O)c(=O)c2ccc(C)nc21`, the inhibition was 10.1% (active).

Take `O=C1/C(=C/c2ccsc2)CC/C1=C\c1cccs1`: the inhibition is 17.5% (active).

In the case of `CNC[C@H](O)c1cccc(O)c1`, the inhibition is 17% (active).

Take `COC1(C2=NCCN2)COc2ccccc2O1` (stereo not given): the inhibition was 2.6% (active).

For the compound `NC(=O)c1ncn([C@@H]2O[C@H](CO)[C@@H](O)[C@H]2O)n1`, the inhibition was 6.1% (active).

For `NC1=NCC2c3ccccc3Cc3ccccc3N12` (stereo not given), the inhibition is 2.9% (active).

In the case of `OC(CCN1CCCCC1)(c1ccccc1)C1CC2C=CC1C2` (stereo not given), the inhibition was 8.3% (active).

For the compound `OC[C@H]1O[C@H](n2cnc3c(N[C@H]4CCC[C@@H]4O)ncnc32)[C@H](O)[C@@H]1O`, the inhibition is 5.7% (active).

Regarding `NNc1nncc2ccccc12`, the inhibition is 92.6% (active).

`CCc1c(C)[nH]c2c1C(=O)C(CN1CCOCC1)CC2` (stereo not given): the inhibition is 17.7% (active).

Consider `CCn1cc(C(=O)O)c(=O)c2cc(F)c(N3CCNC(C)C3)c(F)c21` (stereo not given), for which the inhibition was 12.8% (active).

With `COc1cc2nc(N3CCCN(C)CC3)nc(NC3CCN(Cc4ccccc4)CC3)c2cc1OC`, the inhibition was 5.4% (active).

`Cc1nc(N=Nc2ccc(C(=O)O)cc2)c(COP(=O)(O)O)c(C=O)c1O`: the inhibition is 14.2% (active).

For `CCCCOc1cc(CC2CNC(=O)N2)ccc1OC` (stereo not given), the inhibition was 2.2% (active).

As to `Cc1cccc(C)c1OCC(N)C(C)C` (stereo not given), the inhibition was 15.4% (active).

Consider `NS(=O)(=O)C1=[C+]C=[C+]c2c1c([N+](=O)[O-])cc1nc([O-])c([O-])nc21`, for which the inhibition is 79% (active).

Take `c1ccc(CN2CCC3(CCCc4ccccc43)CC2)cc1`: the inhibition is -10.4% (inactive).

Consider `Brc1c(Br)c(Br)c2n[nH]nc2c1Br`, for which the inhibition is 29.4% (active).

Turning to `CN1CCC[C@H]1c1cccnc1`, the inhibition is 2.5% (active).

Consider `CCCC[C@@]1(C2CCCC2)Cc2cc(OCC(=O)O)c(Cl)c(Cl)c2C1=O`, for which the inhibition was 25.1% (active).

`CNC(=O)[C@H]1O[C@@H](n2cnc3c(NCc4ccc(N)cc4)ncnc32)C(O)[C@H]1O` (stereo not given in full): the inhibition was 32.2% (active).

Regarding `Cc1ccc2nc(CN(CCN(Cc3nc4ccc(C)cc4[nH]3)Cc3nc4ccc(C)cc4[nH]3)Cc3nc4ccc(C)cc4[nH]3)[nH]c2c1`, the inhibition is -0.7% (inactive).

Regarding `CC(=O)CCCCn1c(=O)c2c(ncn2C)n(C)c1=O`, the inhibition is 13.8% (active).

On to `CC(C)N(CCC(=O)c1ccc2ccccc2c1)Cc1ccccc1`, for which the inhibition was 5.9% (active).

In the case of `CC1(C)NC(=O)N(c2ccc([N+](=O)[O-])c(C(F)(F)F)c2)C1=O`, the inhibition was -8.3% (inactive).

Turning to `CC12CC3CC(C)(C1)CC(N)(C3)C2`, the inhibition was -1.7% (inactive).

Take `OC(CN1CCN(c2cccc(Cl)c2)CC1)C(c1ccccc1)c1ccccc1` (stereo not given): the inhibition was 17.3% (active).

For the compound `CC(C)(CO)Cc1cc(C(C)(C)C)c(O)c(C(C)(C)C)c1`, the inhibition is -2.3% (inactive).

For the compound `CC(C)(C)NCC(O)c1cc(O)cc(O)c1` (stereo not given), the inhibition was 3% (active).

For the compound `O=C(c1ccc(Cl)cc1)N1CCN(c2ccc([N+](=O)[O-])c3ncccc23)CC1`, the inhibition is 24.1% (active).

`Nc1nc(OCC2CCCCC2)c2[nH]cnc2n1`: the inhibition was 11.1% (active).

Consider `CCc1c(C(=O)NCCc2ccc(N3CCCCC3)cc2)[nH]c2ccc(Cl)cc12`, for which the inhibition was 13.2% (active).

As to `CCCCc1oc2ccccc2c1C(=O)c1cc(I)c(OCCN(CC)CC)c(I)c1`, the inhibition was 18% (active).

As to `CC1(C)CCC=[N+]1[O-]`, the inhibition was 6.8% (active).

Regarding `CCOC(=O)c1cnc2c(cnn2CC)c1NN=C(C)C`, the inhibition is 19.1% (active).

On to `Clc1ccc2nsnc2c1NC1=NCCN1`, for which the inhibition was -10.4% (inactive).

For the compound `CNCCC=C1c2ccccc2CCc2ccccc21`, the inhibition was 0.1% (active).

For the compound `C=C1C(=O)O[C@@H]2[C@H]3O[C@]3(C)CCC=C(C)CC[C@@H]12`, the inhibition was -3.6% (inactive).

Consider `CCCc1c(-c2ccc(O)cc2)nn(-c2ccc(O)cc2)c1-c1ccc(O)cc1`, for which the inhibition was 68.4% (active).

As to `CCCNC(=O)NS(=O)(=O)c1ccc(Cl)cc1`, the inhibition is 0.5% (active).

On to `Cc1nc2sccn2c(=O)c1CCN1CCC(=C(c2ccc(F)cc2)c2ccc(F)cc2)CC1`, for which the inhibition is 7.1% (active).

With `CCN(CC)CCNC(=O)c1ccc(NS(C)(=O)=O)cc1`, the inhibition was 9.7% (active).

Turning to `O=[N+]([O-])c1cccc2cn[nH]c12`, the inhibition was 16.8% (active).

With `NC(N)=NC(N)=Nc1ccccc1`, the inhibition is 6% (active).

`C[C@H](CS)C(=O)N1CCC[C@H]1C(=O)O`: the inhibition was -8.3% (inactive).

On to `CN(C)CCOC(c1ccccc1)c1ccccc1`, for which the inhibition was 15.9% (active).

With `CC(=O)[C@H]1CC[C+]2C3CC=C4C[C@@H](OS(=O)(=O)[O-])CC[C@]4(C)C3CC[C@@]21C` (stereo not given in full), the inhibition was -11.2% (inactive).

Turning to `O=C(O)Cc1ccc(O)c(O)c1`, the inhibition is 52.8% (active).

In the case of `COCc1nc2c([nH]1)c(=O)n(C)c(=O)n2CC(C)C`, the inhibition is 3% (active).

For `CC(C)(C(=O)O)c1ccc(C(O)CCCN2CCC(C(O)(c3ccccc3)c3ccccc3)CC2)cc1` (stereo not given), the inhibition is -4.1% (inactive).

Regarding `NCCS(=O)O`, the inhibition is 4.2% (active).

With `N[C@H](CO)C(=O)O`, the inhibition was 6.6% (active).

On to `O=C(O)c1cccnc1C(=O)O`, for which the inhibition is 5.1% (active).

Consider `CN1CCN(c2nc3cc(C(F)(F)F)ccc3n3cccc23)CC1`, for which the inhibition was 12.2% (active).

For the origin of these results see PubChem BioAssay AID1347420 (Sanford-Burnham Center for Chemical Genomics, 2020).
